A selection: hits, their analogues and other compounds. The true share with any hit is near 3%.
PPC-1+TRAIL kill: compounds killing PPC-1 cancer cells with TRAIL present, primary screen, TRAIL potentiator project, ATPLite luminescence, uHTS. PPC-1 cells + TRAIL, ATPLite viability luminescence. cell killing (% activity), % at 4 µM or 5 µM. hit rate 0.41% among 220,000. AID 1443, 2008;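 active means cell killing above 50% in the first pass at 4 µM, then a duplicate retest at 5 µM averaging 50% or more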;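 further: plate controls were cells with TRAIL plus DMSO for no effect and medium-only wells lacking cells for full effect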
C8 TRAIL sens: viability loss with TRAIL in NB7+C8 cells, primary screen, TRAIL sensitizer project, cell-based, ATPlite luminescence; inhibition (viability loss, TRAIL sensitization), % at 10 µM; hit rate 1% among 360,000; AID 624354, 2012;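 active means compounds causing at least 50% loss of cell viability in the single-dose screen, relative to plate controls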
SENP8 block-1: human SENP8 protease inhibitors, primary screen, biochemical, fluorescence, Nedd8 protein substrate, uHTS; Sentrin-specific protease 8 (Homo sapiens), Q96LD8; recombinant SENP8; inhibition, % at 20 µM; hit rate 0.64% among 360,000; in the data active means inhibition mostly above about 40%, no sharp cut-off; inactive means mostly below about 27%
Target sequence (Q96LD8 whole entry, looked up): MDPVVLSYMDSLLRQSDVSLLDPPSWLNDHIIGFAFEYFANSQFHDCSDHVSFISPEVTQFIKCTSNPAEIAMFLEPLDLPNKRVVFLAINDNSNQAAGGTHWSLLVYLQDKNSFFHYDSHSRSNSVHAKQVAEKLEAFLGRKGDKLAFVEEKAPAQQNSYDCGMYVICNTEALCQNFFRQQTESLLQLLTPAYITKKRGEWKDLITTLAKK
SENP8 block-2: SENP8 protease inhibitors, primary screen, biochemical, luminescence; Sentrin-specific protease 8 (Homo sapiens), Q96LD8; purified SENP8, Z-RLRGG-aminoluciferin cleavage; inhibition, % at 10 µM; hit rate 1.2% among 330,000; AID 2540, 2010; in the data active means inhibition above about 50%
SENP6 inh: SENP6 protease inhibitors, primary screen, biochemical, luminescence, uHTS; AID 2599, 2010; Sentrin-specific protease 6 (Homo sapiens), Q9GZR1; Recombinant SENP6 catalytic domain, aminoluciferin luminescence; inhibition, % at 10 µM; hit rate 1.8% among 330,000;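 active means inhibition above about 50% at the single tested dose, limit read from the data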;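 further: plate controls were DMSO wells with enzyme for no effect and DMSO wells lacking enzyme for full effect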
SENP7 block: SENP7 protease inhibitors, primary screen, biochemical, luminescence, uHTS; recombinant SENP7, Z-RLRGG-aminoluciferin luminescence, 40 min; inhibition, % at 5 µM; hit rate 1.5% among 330,000;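 active means inhibition above about 50% at the single test dose, limit read from the data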;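 further: plate controls were DMSO with enzyme for no effect and no enzyme buffer wells for full effect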
Target sequence (Q9BQF6 706-1050 limits assumed): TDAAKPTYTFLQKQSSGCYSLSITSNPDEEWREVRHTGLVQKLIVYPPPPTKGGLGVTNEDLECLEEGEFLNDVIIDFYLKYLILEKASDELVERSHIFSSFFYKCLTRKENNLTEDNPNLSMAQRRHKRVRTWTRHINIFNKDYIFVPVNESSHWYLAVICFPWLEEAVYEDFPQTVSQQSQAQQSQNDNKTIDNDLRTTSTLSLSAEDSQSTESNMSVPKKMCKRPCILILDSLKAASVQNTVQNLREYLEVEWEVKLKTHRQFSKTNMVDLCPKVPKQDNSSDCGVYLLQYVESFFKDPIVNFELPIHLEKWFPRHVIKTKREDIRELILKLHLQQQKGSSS
PPC-1 tox: cytotoxicity in PPC-1 cells, confirmation, cytotoxicity control for TRAIL apoptosis potentiator project, cell-based, ATP content luminescence; PPC-1 viability, ATPlite luminescence, overnight; cytotoxicity, % at 5 µM; shares compounds with PPC-1+TRAIL kill; hit rate 50% among 1,200; AID 1447, 2008;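 active means reconfirmed compounds whose average cytotoxicity reaches 50% or more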;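 further: 0% = DMSO-treated cells and 100% = wells holding medium but no cells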
SENP8 conf: SENP8 protease inhibitors, retest, confirmation, biochemical, luminescence, single concentration; shares compounds with SENP7 block; Recombinant SENP8, Z-RLRGG-aminoluciferin luminescence, 60 min; inhibition, % at 12.5 µM; hit rate 40% among 6,200; AID 488912, 2010;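 active means mean inhibition across replicates above about 50%, limit read from the data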
SENP6 conf: SENP6 protease inhibitors, confirmation, biochemical, luminescence, single concentration; shares compounds with SENP7 block; recombinant SENP6, Z-RLRGG-aminoluciferin luminescence; inhibition, % at 12.5 µM; AID 488915, 2010; hit rate 58% among 6,200
SENP7 confirm: SENP7 protease inhibitors, retest, confirmation, biochemical, luminescence, single concentration; shares compounds with SENP7 block; inhibition, % at 12.5 µM; recombinant SENP7, Z-RLRGG-aminoluciferin luminescence, 40 min; hit rate 69% among 6,200
Casp3 select: caspase-3 protease inhibitors, confirmation, selectivity assay for SENP inhibitor project, biochemical, single concentration; shares compounds with SENP7 block; purified caspase-3, Z-DEVD-aminoluciferin luminescence, 60 min; inhibition, % at 12.5 µM; hit rate 60% among 6,200; AID 488918, 2010;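 active means mean inhibition above about 50%, limit read from the data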;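 further: plate controls were enzyme with DMSO for no effect and wells without caspase-3 for full effect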
SENP luc ctr: luminescence interference (SENP counter-screen) | Pre-incubated SENP8/Z-RLRGG-aminoluciferin, luciferase luminescence interference | AID 488919 | inhibition, % at 12.5 µM | shares compounds with SENP7 block | hit rate 39% among 6,200;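 active means mean inhibition above about 50% when retested at one dose, limit read from the data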;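 further: plate controls were DMSO wells with completed reaction for no effect and substrate without enzyme for full effect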
The depositor's hits bear a star; i = inactive; / = not tested or not shown.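 How the source made its calls, unless noted: active means mean inhibition above about 50% in the one-dose retest (limit read from the data); inactive means the rest.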

SMILES	PPC-1+TRAIL kill	C8 TRAIL sens	SENP8 block-1	SENP8 block-2	SENP6 inh	SENP7 block	PPC-1 tox	SENP8 conf	SENP6 conf	SENP7 confirm	Casp3 select	SENP luc ctr
Nc1nn2cc(-c3ccccc3)nc2c2ccccc12	46.5	56.1*	-402.9	56.4*	33.2	68.9*	51.1*	78.3*	76.5*	91.3*	72.8*	73.8*
COc1ccc(/C=N/NC(=O)c2nn(-c3ccc(C)c(C)c3)c(=O)c3ccccc23)cc1	23.4	8.8	-10.7	-7.7	-7.4	-3.5	/	/	/	/	/	/
Cc1ccc(N=C/C(C(=O)C(F)(F)F)=C(\O)c2cccs2)cc1	28.9	60.9*	-50.0	20.0	26.7	96.2*	36.5	10.4	6.5	0.0	28.6	55.5*
COc1ccccc1C(=O)N1CCN(C(=O)c2oc3c(C)c(C)ccc3c2C)CC1	/	-6.3	11.7	/	/	/	/	/	/	/	/	/
COc1ccc(C)cc1N(CC(=O)N1CCCCCC1)S(=O)(=O)c1ccc(C)cc1	/	-37.0	6.3	12.4	-6.6	-4.4	/	/	/	/	/	/
O=C1c2ccccc2C(=O)C1c1ccnc2ccccc12	86.0*	90.2*	28.3	85.4*	79.0*	99.2*	87.1*	83.9*	89.0*	99.8*	93.6*	20.9
COc1ccccc1-n1cc(C(=O)N2CCCC(CO)(Cc3ccccc3C)C2)cn1 (stereo not given)	-17.1	-9.8	-1.7	0.1	-1.6	2.6	/	/	/	/	/	/
Cn1c(CNC(=O)Cc2ccc3c(c2)OCO3)nnc1SCc1ccccc1	-11.1	-0.9	7.8	3.5	-6.4	3.1	7.9	/	/	/	/	/
Cc1ccc(N/C=C/C(=O)c2cccs2)cc1	85.8*	88.0*	-163.3	94.2*	92.8*	93.2*	84.9*	79.3*	97.2*	101.2*	95.0*	69.8*
O=C(Nc1ccc(N2CCCCC2)cc1)c1ccccc1	65.5*	73.6*	13.8	75.1*	83.9*	89.7*	61.2*	5.2	85.0*	97.5*	91.9*	28.8
C/C(=N\Nc1cc(C(F)(F)F)ccc1Cl)c1ccncc1	/	-13.7	10.8	-0.1	0.5	6.0	/	/	/	/	/	/
O=C(/C=C\Nc1ccc2c(c1)OCO2)c1ccccn1	91.5*	86.8*	-298.6	96.0*	97.0*	99.9*	92.3*	81.4*	97.2*	99.0*	92.4*	26.0
Cc1ccccc1NC(=O)c1cnc2ccccn2c1=O	58.9*	68.0*	-16.6	39.2	57.5*	74.5*	60.9*	55.0*	61.0*	51.8*	75.3*	18.2
COC(=O)C(Cc1ccccc1)P(=O)(c1ccccc1)c1ccccc1 (stereo not given)	17.7	-2.6	3.4	-11.0	-17.7	-4.3	/	/	/	/	/	/
Cc1sc2nc(CSC(C)C(=O)Nc3cc(S(C)(=O)=O)ccc3Cl)[nH]c(=O)c2c1C (stereo not given)	/	6.9	-69.3	6.5	13.0	10.9	/	/	/	/	/	/
COC(=O)c1ccc2nc(-c3ccc4c(c3)OCO4)cn2c1	62.5*	70.4*	-403.6	49.9	-1.4	77.9*	63.1*	16.3	17.1	40.1	58.1*	19.5
Cc1cc(=O)[nH]c(SCC(=O)N2CCCCCC2)n1	13.8	4.0	13.3	-1.9	-14.2	-3.2	13.1	/	/	/	/	/
O=c1c(-c2ccc3c(c2)OCCO3)coc2cc(O)cc(O)c12	33.8	32.2	32.5	50.2*	67.2*	58.2*	35.9	76.4*	72.8*	89.1*	58.1*	70.2*
COCCN1CCN(c2cc(-c3ccccc3)nc3cc(-c4cccc(F)c4)nn23)CC1	14.4	40.6	-473.9	-2.6	2.3	-1.8	6.3	/	/	/	/	/
Cc1cccc(NS(=O)(=O)c2ccc(C)c(C(=O)OCC(=O)Nc3cc(C)on3)c2)c1	6.5	13.9	9.0	-2.7	-16.9	-6.5	7.3	/	/	/	/	/
O=C(Cn1cc([N+](=O)[O-])ccc1=O)NC1CCCCC1	/	-3.7	0.7	-5.0	-18.7	1.2	/	/	/	/	/	/
Oc1ccc(/C=C/c2ccc3ccccc3n2)cc1	56.0*	71.7*	-394.7	98.4*	101.0*	101.6*	56.1*	99.6*	100.3*	103.2*	99.0*	97.6*
Cc1ccc(-c2csc(C(C#N)=C3CCCC3)n2)cc1	7.4	21.2	16.0	-7.8	4.7	5.1	/	/	/	/	/	/
CCc1ccc2oc(-c3cccc(N)c3)nc2c1	46.5	81.8*	-283.8	95.3*	95.6*	98.1*	48.5	41.7	97.5*	101.7*	93.5*	95.8*
O=C1c2ccccc2-c2nnc(-c3ccc(F)cc3)cc21	78.3*	83.4*	41.9*	90.4*	83.0*	98.7*	79.2*	86.3*	84.5*	82.1*	43.6	0.6
SMILES	PPC-1+TRAIL kill	C8 TRAIL sens	SENP8 block-1	SENP8 block-2	SENP6 inh	SENP7 block	PPC-1 tox	SENP8 conf	SENP6 conf	SENP7 confirm	Casp3 select	SENP luc ctr
COc1ccc(C(=O)/C=C/Nc2cccc(O)c2)cc1	81.8*	61.7*	-159.1	87.9*	92.9*	85.4*	82.6*	95.5*	96.8*	101.5*	91.0*	91.4*
CCOc1ccc(C(=O)Nc2cccc(C)n2)cc1	51.0*	57.3*	18.8	79.9*	87.3*	91.4*	52.4*	-9.4	83.4*	98.3*	94.3*	87.3*
c1c2c(cc3sc(N4CCOCC4)nc13)OCCO2	63.4*	78.0*	10.6	88.9*	94.1*	93.6*	60.5*	89.0*	92.7*	100.2*	96.2*	57.3*
O=C(NCc1ccccn1)C(=O)N/N=C/c1ccc2c(c1)OCO2	3.6	1.3	-29.4	2.8	-18.1	11.2	9.2	/	/	/	/	/
CCN(CC)C(=O)CN(c1cc2c(cc1OC)oc1ccccc12)S(=O)(=O)c1ccccc1	-7.7	0.2	8.6	-0.6	-17.1	-4.1	-18.9	/	/	/	/	/
COCCn1c(C)cc(C2=NNC(=NC3CC3)SC2)c1C	89.2*	78.3*	5.4	81.9*	75.4*	6.6	88.1*	95.1*	95.8*	101.0*	97.6*	68.0*
